Data on ten sequences can be found in the OligoGym collection.
Also: reference of the scale not given here.

The target of one assay is ERG. In words: pooled miR-30 sensor sort-seq; sequence = guide strand. As to conditions: shRNA.
As to TGCTTCTACATACACTGTCTTT, the sensor-assay potency score (higher = more potent) was -1.13.
On the same count and under the same terms, the value for TTATCGTAGTTCATGTTGGGTT was -0.512.
Turning to TAAAATGGCATTATAAACGGTA, the sensor-assay potency score (higher = more potent) was -0.0295.
TTCTTTGGCACTTTGTCCTTAA returned a sensor-assay potency score (higher = more potent) of -0.383.
TTCTCCTCCATGTAGCTGCCGT registered a sensor-assay potency score (higher = more potent) of -0.46.
The same measure, in the same setting: the figure for TGGAAGTCGAACTTGTAGGCGT is 0.335.

Another assay has as its target ERICH1. Described as above. As to conditions: shRNA.
With TTCTTTGATTTATGCTTCCTAA, the sensor-assay potency score (higher = more potent) is -1.05.
Sequence TTTTTTGTTAAAGAGGAGCTGT came in with a sensor-assay potency score (higher = more potent) of 0.195.
Consider TCTCTCAGTATCTTGCAGGAGC, for which the sensor-assay potency score (higher = more potent) is -0.55.
Regarding TATACATTTAACTTAACAGAAT, the sensor-assay potency score (higher = more potent) was -1.58.
